# Measurements reported in PubChem BioAssay AID720712 (NMMLSC, 2013).
# The source made the active and inactive calls.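 The calls were made as follows: active = EC50 at most 10 µM with response changing by at least 30 points across doses, from an acceptable curve fit; inactive = the rest.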
# Target: Cell division control protein 42 homolog (Homo sapiens) (UniProt P60953)
# Assay: blockade of fluorescent GTP loading onto wildtype Cdc42 – biochemical, compound preincubation comparison, flow cytometry beads, Bodipy-FL-GTP, mechanism study for Ras-family GTPase inhibitor project, late-stage follow-up (AID 720712)
# Details: GST-Cdc42 beads, Bodipy-FL-GTP binding, EDTA, protocol A; series mostly up to 100 µM
# Chain of Cell division control protein 42 homolog (Homo sapiens) (P60953 whole entry, looked up): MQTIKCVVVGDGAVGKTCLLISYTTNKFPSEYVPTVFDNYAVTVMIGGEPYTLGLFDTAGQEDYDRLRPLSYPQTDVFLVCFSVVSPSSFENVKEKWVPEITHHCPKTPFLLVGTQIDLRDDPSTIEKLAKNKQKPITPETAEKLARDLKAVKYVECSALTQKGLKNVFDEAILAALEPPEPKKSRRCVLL
row,Structure (SMILES),outcome
1,CC1(C)Cc2c(sc(NC(=S)NC(=O)c3ccc(N=[N+]=[N-])cc3)c2C(=O)O)CO1,inactive
2,CC1(C)Cc2c(sc(NC(=S)NC(=O)c3cccc(N=[N+]=[N-])c3)c2C(=O)O)CO1,inactive
